Bioassay records from PubChem.
DUSP3 inh – blocks human VHR1 dual specificity phosphatase; recombinant VHR phosphatase, pNPP absorbance; P51452; hit rate 0.52% among 290,000; inhibition, % at 13.3 µM; in the data active = inhibition above about 50%
Target sequence (P51452 whole entry, looked up): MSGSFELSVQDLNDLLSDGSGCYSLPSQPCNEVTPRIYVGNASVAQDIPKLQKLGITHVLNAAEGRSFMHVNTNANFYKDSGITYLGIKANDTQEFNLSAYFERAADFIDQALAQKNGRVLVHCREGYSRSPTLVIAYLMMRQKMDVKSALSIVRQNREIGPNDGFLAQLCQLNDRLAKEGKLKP
Anthrax LF inh2 – inhibitors of Bacillus anthracis lethal factor protease. hit rate 0.12% among 360,000. multiplex microsphere protease cleavage assay, LF. AID 588501. inhibition, % at 10 µM. P15917
Autofluor counter – compound fluorescence in toxin protease inhibitor counterscreen | compound autofluorescence counterscreen, microsphere flow cytometry; active compounds read high | fluorescence intensity (concentration not given with the values) | hit rate 3.1% among 360,000; in the data active = fluorescence intensity above about 16000; inconclusive = no clear call, values can overlap the other calls
BoNT-F LC inh – BoNT F light chain protease inhibition | Multiplex microsphere protease cleavage assay, flow cytometry | inhibition, % at 10 µM | hit rate 0.22% among 360,000 | AID 588497; in the data active = inhibition above about 35%, passing the limit was not always enough; inconclusive = no clear call, values can overlap the other calls
BoNT A protease – blocks Botulinum neurotoxin A light chain protease. multiplex microsphere protease substrate cleavage, flow cytometry. inhibition, % at 10 µM. hit rate 0.17% among 360,000. AID 588499
MazEF act – increases E. coli MazEF RNase cleavage of RNA | hit rate 0.32% among 350,000 | activation, % at 20 µM | AID 504720 | FAM/BHQ RNA-DNA oligo cleavage fluorescence, 5 h; in the data active = activation above about 50%
Target sequence (P0AE70 whole entry, looked up): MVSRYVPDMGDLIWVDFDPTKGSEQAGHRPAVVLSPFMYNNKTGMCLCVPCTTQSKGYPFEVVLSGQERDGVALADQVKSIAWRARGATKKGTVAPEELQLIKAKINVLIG
Numbers stand for hits; – = inactive; ? = inconclusive; · = no result given; + = active, no number. Sampled rows, rich in hits. Any-hit rate of the full collection: about 4.1%. Cut-off read from the data, not from the text of the source, unless noted: active = inhibition above about 30%; inconclusive = no clear call, values can overlap the other calls; inactive = below that.

SMILES	DUSP3 inh	Anthrax LF inh2	Autofluor counter	BoNT-F LC inh	BoNT A protease	MazEF act
CCOC(=O)C1CCN(S(=O)(=O)c2ccc3[nH]c(=O)ccc3c2)CC1	–	–	–	–	–	–
Cc1cc(C(C)(C)C)cc(C)c1COC(=O)C1CCC(=O)N1 (configuration not stated)	–	–	–	–	–	–
Cc1cnn(CCC(=O)NNC(=S)Nc2ccccc2)c1	–	–	22734	–	–	–
COc1ccccc1C(=O)N1CCCN(C(=O)c2ccccc2OC)CC1	–	–	–	–	–	–
Cc1ccn(CCC(=O)N2CCc3ccccc32)n1	–	–	–	–	–	–
COc1ccc(S(=O)(=O)Nc2ccc(NC(C)=O)cc2)cc1	–	–	23841	–	–	–
COc1ccc(C(=O)c2c(C)oc3ccc(O)cc23)c(OC)c1	58	–	–	–	–	–
COCCCN1C(=O)C(CC(=O)NC(c2ccccc2)c2ccccc2)CC(C(=O)N2CCCCCC2)=C1C (configuration not stated)	·	–	–	–	–	·
Cc1csc(=O)n1CCC(=O)OCc1nnc(-c2ccc(Cl)cc2)o1	·	–	?	–	–	–
O=C(CSc1nnc(-c2ccccc2)n1Cc1ccccc1)N1CCOCC1	–	–	–	–	–	–
O=C1/C(=C/c2ccco2)CCc2ccccc21	–	–	–	–	–	–
CCn1ncc(C2=NOC(C(=O)Nc3cc(OC)c(Cl)cc3OC)C2)c1C (configuration not stated)	–	–	18923	–	–	–
COc1cc(C(=O)NNC(=O)C2CC2)cc(OC)c1OC	–	–	–	–	–	–
CCN(CC)c1ccc2cc(C(=O)Nc3cccnc3N3CCOCC3)c(=O)oc2c1	–	·	·	·	·	·
Nc1ccc2c(c1)C/C(=C/c1ccco1)C2=O	72	–	–	–	–	–
COc1cccc(/C=N/n2c(N)nc3ccccc32)c1OC	–	–	–	–	–	–
CN(CCc1ccccn1)Cc1ccc(Cl)c(Cl)c1	–	–	–	?	–	–
Cc1nnc(SCC(=O)NC23CC4CC(CC(C4)C2)C3)n(N)c1=O	–	–	–	–	–	–
CCOc1cccc(-c2nnc(SCC(=O)Nc3cccc(OC)c3)n2N)c1	–	–	21734	–	–	–
O=C(Cn1cnc2ccccc2c1=O)OCCCCN1C(=O)c2ccccc2C1=O	–	–	23990	–	–	–
COc1ccc(-c2coc3c(C(=O)NCC4CCOCC4)cccc23)c(C)c1	·	–	–	–	–	·
CN(C)CCCn1c2c3ccccc3ccc2c2oc(=O)c3ccccc3c21	·	–	–	–	–	847
CCC(C(=O)Oc1c(C(C)C)cccc1C(C)C)c1ccccc1 (configuration not stated)	·	–	–	–	–	–
COc1ccc(C(=O)COC(=O)C2COc3ccccc3O2)c(OC)c1 (configuration not stated)	·	–	–	–	–	–
C[C@]12c3[nH]c4ccc(Cl)cc4c3CCN1C(=O)[C@@H](CC(=O)NCCN1CCOCC1)C[C@@H]2C(=O)N1CCCCC1	·	–	–	–	–	–
SMILES	DUSP3 inh	Anthrax LF inh2	Autofluor counter	BoNT-F LC inh	BoNT A protease	MazEF act
CCn1nnc2c(=O)oc3ccccc3c21	–	–	–	–	–	–
O=C(Cc1ccccc1)NC1CCN(S(=O)(=O)c2ccc(C(=O)O)cc2)CC1	–	–	–	–	–	–
O=C(c1cc(-c2ccc(F)cc2)no1)N1CCN(Cc2ccc3c(c2)OCO3)CC1	–	–	–	–	–	–
CCNC(=O)C1CCCN(C(=O)c2cc(OC)c(OC)c(OC)c2)CC1 (configuration not stated)	·	–	–	–	–	·
Cc1ccccc1Cn1ccc(-c2ccc3c(c2)OCO3)n1	–	–	20609	–	?	–
Cc1ccc(S(=O)(=O)N2C[C@@H]3[C@H]4CC[C@H](C4)[C@@H]3[C@@H](C)[C@H]2c2ccco2)cc1	·	–	–	–	–	–
Cc1ccc(NC(=O)c2ccc3c(c2)N(CC(=O)N2CCCCC2)C(=O)C(C)(C)O3)cc1	–	–	23135	–	–	–
O=C(CNS(=O)(=O)c1ccc(F)cc1)Nc1ccc(C(F)(F)F)cc1	–	–	16544	–	–	–
CCN(C(C)=O)c1nc(CSc2nnc(NC(C)C)s2)cs1	–	–	19610	–	?	–
CN(C)C(=O)CSc1nnc(CCNC(=O)OC(C)(C)C)o1	–	–	22750	–	–	–
C[C@H](N)c1nnc(SCC(=O)c2ccc(Cl)cc2)o1	–	–	16731	–	–	–
O=C(OCCN1CCN(c2ncc(C(F)(F)F)cc2Cl)CC1)c1ccc(Cl)cc1	–	–	–	–	–	–
CCCCN(CCCNC(=O)c1c(C)cc(=O)oc1C)c1ccccc1	–	–	22469	–	–	–
COc1ccc(OC)c(-c2c3cc(O)c(=O)cc-3oc3cc(O)c(O)cc23)c1	–	–	–	–	–	+
CCOC(=O)Nc1ccc2c(c1)Nc1ccccc1S2	–	–	20181	–	?	–
CCN1/C(=C\C=C2\C(=O)N(C)C(=S)N2C)Sc2ccccc21	–	–	–	–	–	–
CC1Oc2ccccc2N(CC(=O)NCCc2ccccc2)C1=O (configuration not stated)	–	–	26874	–	–	–
Cc1nnc(SCC(=O)NC2CCCCC2)n1-c1ccccc1	·	–	–	–	–	–
COc1ccc(CC(=O)NCCCCc2ccccc2)cc1OC	·	–	–	–	–	–
Cc1ccc(CCC(=O)Nc2ccc(Cl)cc2Cl)o1	·	–	–	–	–	–
O=c1c2ccccc2oc2ccc(-c3ccc4cc[nH]c4c3)cc12	·	–	–	–	–	–
Cn1c(O)c(C=Nc2ccc(N3CCOCC3)cc2)c(=O)n(C)c1=S	–	–	–	–	–	–
Cc1cc(=O)oc(C)c1C(=O)NCCCN1C(C)CCCC1C (configuration not stated)	–	–	24271	–	–	–
COC(=O)c1ccccc1CON1C(=O)C(C)(C)N(OCc2ccccc2C(=O)OC)C(=O)C1(C)C	–	–	16139	–	–	–
O=C(OCC(=O)c1c[nH]c2ccccc12)c1cncc(Br)c1	·	–	–	–	–	–
COc1ccccc1NC(=O)CNC(=O)c1ccccc1	–	–	–	–	–	–
O=C(Nc1cccc2c1CCCC2)c1ccccc1Br	51.5	–	–	–	–	–
CC(=O)NC1C(=O)N(CC(C)C)c2ccccc21 (configuration not stated)	–	–	21274	–	–	–
CC(=O)c1cnc2nc(SCc3ccccc3C)nn2c1C	–	–	–	–	–	–
